# Laboratory results published in article PMC3218832.
# Tests used:
# Assay in all cases: protein binding microarray; high values mean tight binding
# Settings in all cases: dsDNA, one strand shown
# RELARELA (p65 homodimer) = RELARELA (p65 homodimer) (Homo sapiens, UniProt Q04206 1-307)
# p50p50 homodimer = p50p50 homodimer (Homo sapiens, UniProt P19838 7-356)
# p52p52 homodimer = molecular target: T1, p52p52 homodimer (Homo sapiens, UniProt Q00653 4-332)
# T1 sequence: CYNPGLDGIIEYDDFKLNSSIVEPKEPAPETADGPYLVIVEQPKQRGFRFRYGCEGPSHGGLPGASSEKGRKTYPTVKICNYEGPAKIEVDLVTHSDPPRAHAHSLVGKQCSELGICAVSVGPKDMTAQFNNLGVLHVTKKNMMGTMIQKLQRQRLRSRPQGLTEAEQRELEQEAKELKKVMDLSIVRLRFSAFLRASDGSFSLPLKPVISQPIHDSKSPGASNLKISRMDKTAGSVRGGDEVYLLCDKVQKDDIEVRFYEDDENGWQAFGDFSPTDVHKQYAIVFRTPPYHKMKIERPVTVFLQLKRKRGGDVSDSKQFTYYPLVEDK
# [1] = molecular target: RELA (p65) subunit of heterodimer;p50 subunit (Homo sapiens;Homo sapiens, UniProt Q04206;P19838 1-307;7-356)
# RELA (p65) subunit of heterodimer;p50 subunit, sequence (Q04206 1-307, chain 1 of 2): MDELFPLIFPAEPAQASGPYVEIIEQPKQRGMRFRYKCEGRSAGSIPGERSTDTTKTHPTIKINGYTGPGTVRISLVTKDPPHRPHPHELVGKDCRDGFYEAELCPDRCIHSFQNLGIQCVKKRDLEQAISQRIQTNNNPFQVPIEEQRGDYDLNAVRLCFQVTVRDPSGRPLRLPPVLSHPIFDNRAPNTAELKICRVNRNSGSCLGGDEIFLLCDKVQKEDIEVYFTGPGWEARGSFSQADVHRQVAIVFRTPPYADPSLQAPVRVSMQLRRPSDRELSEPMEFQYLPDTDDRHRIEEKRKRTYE
# RELA (p65) subunit of heterodimer;p50 subunit, sequence (P19838 7-356, chain 2 of 2): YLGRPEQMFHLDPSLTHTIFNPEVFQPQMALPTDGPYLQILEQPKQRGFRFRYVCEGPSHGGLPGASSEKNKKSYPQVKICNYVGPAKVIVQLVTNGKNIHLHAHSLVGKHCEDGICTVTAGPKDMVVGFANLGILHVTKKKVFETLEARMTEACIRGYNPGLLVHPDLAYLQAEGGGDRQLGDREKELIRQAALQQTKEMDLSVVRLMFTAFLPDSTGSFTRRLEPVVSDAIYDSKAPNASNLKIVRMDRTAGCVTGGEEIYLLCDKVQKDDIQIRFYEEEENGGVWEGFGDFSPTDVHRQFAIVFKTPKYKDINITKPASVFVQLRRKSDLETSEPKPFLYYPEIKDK
# [2] = molecular target: RELA (p65) subunit of heterodimer;p52 subunit (Homo sapiens;Homo sapiens, UniProt Q04206;Q00653 1-307;4-332)
# RELB subunit;p50 subunit = RELB subunit;p50 subunit (Homo sapiens;Homo sapiens, UniProt Q01201;P19838 120-401;7-356)
# RELB subunit;p52 subunit = molecular target: T2, RELB subunit;p52 subunit (Homo sapiens;Homo sapiens, UniProt Q01201;Q00653 120-401;4-332)
# T2 sequence 1: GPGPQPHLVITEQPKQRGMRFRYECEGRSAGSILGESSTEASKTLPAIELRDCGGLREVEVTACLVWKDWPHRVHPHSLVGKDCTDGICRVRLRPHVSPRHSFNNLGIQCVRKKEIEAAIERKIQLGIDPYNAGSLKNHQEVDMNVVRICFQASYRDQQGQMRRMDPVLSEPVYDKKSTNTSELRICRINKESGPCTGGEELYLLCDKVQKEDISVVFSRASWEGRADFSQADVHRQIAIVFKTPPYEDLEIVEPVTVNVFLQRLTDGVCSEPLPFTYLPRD
# T2 sequence 2: T1 sequence
# [3] = molecular target: C-Rel subunit;p50 subunit (Homo sapiens;Homo sapiens, UniProt Q04864;P19838 1-285;7-356)
# [4] = molecular target: T3, C-Rel subunit;p52 subunit (Homo sapiens;Homo sapiens, UniProt Q04864;Q00653 1-285;4-332)
# T3 sequence 1: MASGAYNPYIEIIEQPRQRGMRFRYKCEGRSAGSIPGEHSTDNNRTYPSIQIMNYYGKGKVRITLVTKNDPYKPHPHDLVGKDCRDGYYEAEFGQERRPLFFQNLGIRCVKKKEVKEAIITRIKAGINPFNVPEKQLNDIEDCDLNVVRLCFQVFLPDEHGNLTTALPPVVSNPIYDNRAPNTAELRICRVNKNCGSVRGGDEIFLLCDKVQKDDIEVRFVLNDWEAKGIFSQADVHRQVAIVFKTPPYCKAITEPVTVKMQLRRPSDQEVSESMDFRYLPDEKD
# T3 sequence 2: T1 sequence
# p50p50 homodimer, sequence (P19838 7-356): as the sequence (P19838 7-356, chain 2 of 2) above
# RELARELA (p65 homodimer), sequence (Q04206 1-307): as the sequence (Q04206 1-307, chain 1 of 2) above
Sequence,binding signal (RELARELA (p65 homodimer)),binding signal (p50p50 homodimer),binding signal (p52p52 homodimer),binding signal [1],binding signal [2],binding signal (RELB subunit;p50 subunit),binding signal (RELB subunit;p52 subunit),binding signal [3],binding signal [4]
CAGTAGACCCC,-0.444 z-score,-0.398 z-score,-0.423 z-score,-0.397 z-score,-0.485 z-score,-0.472 z-score,-0.384 z-score,-0.501 z-score,-0.439 z-score
GGGGGAACCCC,2.66 z-score,1.15 z-score,3.25 z-score,2.25 z-score,3.23 z-score,2.62 z-score,2.86 z-score,2.58 z-score,3.54 z-score
GGAAGTATCCT,-0.066 z-score,-1.38 z-score,-0.457 z-score,-0.799 z-score,-0.877 z-score,-1.12 z-score,-0.866 z-score,-1.09 z-score,-0.681 z-score
AGGGACGTCCT,0.554 z-score,0.528 z-score,1.06 z-score,0.549 z-score,0.923 z-score,0.448 z-score,0.709 z-score,0.177 z-score,0.67 z-score
CAAGGTATCCC,-0.591 z-score,-0.9 z-score,-0.296 z-score,-0.874 z-score,-0.575 z-score,-0.488 z-score,-0.446 z-score,-0.834 z-score,-0.451 z-score
GGGAACGCCCT,0.932 z-score,-0.126 z-score,0.394 z-score,0.492 z-score,0.418 z-score,-0.197 z-score,0.214 z-score,0.154 z-score,0.403 z-score
GGAGTCGTCCT,-0.136 z-score,-1.28 z-score,-0.582 z-score,-0.993 z-score,-0.875 z-score,-1.03 z-score,-0.714 z-score,-1.4 z-score,-0.812 z-score
AAAGGGATCCC,0.0658 z-score,-0.302 z-score,0.0251 z-score,-0.128 z-score,-0.268 z-score,-0.184 z-score,-0.115 z-score,-0.213 z-score,-0.202 z-score
CGGGTTACCCT,0.242 z-score,-0.264 z-score,-0.0855 z-score,-0.112 z-score,-0.124 z-score,0.063 z-score,-0.22 z-score,-0.0809 z-score,-0.0258 z-score
GAGAACTTCCT,0.439 z-score,-0.697 z-score,-0.718 z-score,-0.503 z-score,-0.731 z-score,-0.944 z-score,-0.781 z-score,-0.692 z-score,-0.645 z-score
GGGTAACCCCT,1.23 z-score,0.71 z-score,1.97 z-score,1.42 z-score,1.8 z-score,0.672 z-score,1.45 z-score,0.858 z-score,1.95 z-score
GGAGACTTCCC,1.11 z-score,0.00445 z-score,0.117 z-score,0.505 z-score,0.17 z-score,-0.132 z-score,-0.125 z-score,0.335 z-score,0.286 z-score
AAAAGGATCCT,-0.683 z-score,-1.24 z-score,-0.703 z-score,-1.11 z-score,-1.09 z-score,-1.05 z-score,-0.866 z-score,-1.6 z-score,-0.998 z-score
CGATGTCTCCT,-0.49 z-score,-1.36 z-score,-0.736 z-score,-0.843 z-score,-0.849 z-score,-1.04 z-score,-0.858 z-score,-1.52 z-score,-0.895 z-score
GAGAACTCCCC,0.725 z-score,1.15 z-score,1.06 z-score,1.34 z-score,1.05 z-score,1.1 z-score,0.794 z-score,0.916 z-score,0.92 z-score
GAGATCCTCCC,-0.414 z-score,-0.604 z-score,-0.376 z-score,-0.425 z-score,-0.539 z-score,-0.422 z-score,-0.686 z-score,-0.717 z-score,-0.442 z-score
AGATAAGTCCC,0.485 z-score,1.11 z-score,0.806 z-score,1.13 z-score,0.806 z-score,1.2 z-score,0.954 z-score,0.899 z-score,0.335 z-score
CAGAATACCCT,0 z-score,1.12 z-score,0.546 z-score,0.635 z-score,0.477 z-score,0.743 z-score,0.882 z-score,0.496 z-score,0.421 z-score
CGGGAGATCCT,-0.093 z-score,0.247 z-score,0.164 z-score,-0.217 z-score,0.0606 z-score,0.132 z-score,0.152 z-score,-0.227 z-score,0.0327 z-score
GAAAAGTCCCT,1.43 z-score,1.36 z-score,2.5 z-score,2.07 z-score,1.79 z-score,2.67 z-score,2.22 z-score,1.59 z-score,2.16 z-score
AGAATGACCCC,-0.278 z-score,-0.204 z-score,-0.112 z-score,-0.177 z-score,-0.287 z-score,-0.428 z-score,-0.388 z-score,-0.442 z-score,-0.311 z-score
AAGATCGTCCC,0.328 z-score,0.168 z-score,0.307 z-score,-0.197 z-score,-0.135 z-score,0.309 z-score,0.078 z-score,0.266 z-score,-0.166 z-score
CAGGTTGTCCT,-0.115 z-score,-0.869 z-score,-0.451 z-score,-0.774 z-score,-0.884 z-score,-0.961 z-score,-0.805 z-score,-1.05 z-score,-0.71 z-score
GAGTGCGCCCC,-0.402 z-score,-0.17 z-score,-0.0852 z-score,-0.178 z-score,0.0378 z-score,-0.305 z-score,-0.0411 z-score,-0.0592 z-score,-0.0203 z-score
GGGATGCCCCT,1.02 z-score,0.778 z-score,2.65 z-score,1.78 z-score,2.07 z-score,1.74 z-score,1.82 z-score,1.22 z-score,2.2 z-score
GGAGTAATCCC,0.396 z-score,-0.279 z-score,0.000216 z-score,-0.0898 z-score,-0.103 z-score,-0.277 z-score,-0.368 z-score,0.0858 z-score,0.0188 z-score
CAGGTGCTCCT,-0.953 z-score,-0.0506 z-score,0.0612 z-score,-0.571 z-score,-0.266 z-score,-0.45 z-score,-0.443 z-score,-1.31 z-score,-0.565 z-score
AGGTTTATCCT,-0.465 z-score,-0.953 z-score,-0.558 z-score,-1.01 z-score,-0.905 z-score,-0.943 z-score,-0.798 z-score,-1.17 z-score,-0.61 z-score
GGGTTGACCCT,-0.0795 z-score,-0.785 z-score,-0.387 z-score,-0.407 z-score,-0.336 z-score,-0.554 z-score,-0.73 z-score,-0.769 z-score,-0.115 z-score
GGGAAGACCCT,0.871 z-score,0.365 z-score,1.66 z-score,1 z-score,1.17 z-score,0.374 z-score,1.01 z-score,0.481 z-score,1.03 z-score
